# Reference: the supplement of paper PMC10849652
# Targets with a hit are over-represented here; the source holds about 7,900 in all. About 0.6% of all pairs of compound and target were hits. Values without a mark were called inactive.
# Assays:
# Test in all cases: log2 fold change, soluble protein after heating vs DMSO (PISA); higher = thermal stabilisation; K562 cells, 10 uM, 30 min; active = over 0.2 and 3.5 SD of the protein, either way, in both replicates (recomputed)
# [1] = compound: C#Cc1cccc(Nc2ncnc3cc(OCCOC)c(OCCOC)cc23)c1 [erlotinib]
# Method in brief: (§1)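 Aliquots of K562 cells (2×10^6 cells/mL) treated with 10 μM compound for 30 min were heated for 3 min over 48°C-58°C. After pooling and extraction in PBS with 0.5% NP-40 at 4°C, soluble protein from a 21,000xg, 90 min spin was quantified by TMTpro 16plex LC-MS/MS with channel sums equalised. Thermal stability is expressed against control samples, from duplicates, as a log2 fold change.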
# [2] = compound: C/C(=N\NC(=O)C1=CC(=CC=C1)S(=O)(=O)N2CCOCC2)/C3=C(C=CC(=C3)Cl)O
# Method in brief: as §1
# [3] = compound: C1=CC(=C(C=C1Cl)C2=NC3=NC=CN=C3C(=N2)NC4=CC=NC=C4)F
# Method in brief: as §1
# [4] = compound: C1=CC(=CC=C1C2=NC3=C(N2)C=C(C=C3)C(=O)N)OC4=CC=C(C=C4)Cl
# Method in brief: as §1
# [5] = compound: C1=CC2=C(C=CC(=C2)/C=C\3/C(=O)NC(=NCC4=CC=CS4)S3)N=C1
# Method in brief: as §1
# [6] = compound: C1=CC2=NC=CN=C2C=C1/C=C/3\C(=O)NC(=O)S3
# Method in brief: as §1
# [7] = compound: C1=CC=C(C=C1)C2=NC(=C(N2)C3=CC=NC=C3)C4=CC(=C(C=C4)Cl)O
# Method in brief: as §1
# [8] = compound: C1=CC=C2C(=C1)C3=NNC4=CC=CC(=C43)C2=O
# Method in brief: as §1
# [9] = compound: C1CCN(C1)C(=O)NC2=CC=CC(=C2)NC3=NC=C(C(=N3)NCCC4=CN=CN4)Br
# Method in brief: as §1
# [10] = compound: C1CN(CCC1(CC2=CC=C(C=C2)Cl)N)C3=NC=NC4=C3C=CN4
# Method in brief: as §1
# [11] = compound: C1COCCN1CCN2C3=CC=CC=C3N=C2NC(=O)C4=CC(=CC=C4)[N+](=O)[O-] [IRAK-1-4 Inhibitor I]
# Method in brief: as §1
# [12] = compound: C=CC(=O)N1CCC[C@@H](n2nc(-c3ccc(Oc4ccccc4)cc3)c3c(N)ncnc32)C1 [ibrutinib]
# Method in brief: as §1
# [13] = compound: CC(=O)c1cnc2ccc(-c3cc(Cl)c(O)c(Cl)c3)nc2c1N[C@H]1CC[C@H](CN(C)C)CC1
# Method in brief: as §1
# [14] = compound: CC(C)(C)Cn1c(N)nc2ccc(-c3[nH]c(C(C)(C)C)nc3-c3ccc(F)cc3)nc21 [ralimetinib]
# Method in brief: as §1
# [15] = compound: CC(C)(O)CC(=O)NCCn1ccc2ncnc(Nc3ccc(Oc4cccc(C(F)(F)F)c4)c(Cl)c3)c21
# Method in brief: as §1
# [16] = compound: CC(C)C1=C2N=C(C=C(N2N=C1)NCC3=CC=CC=C3)NCCCCCCN
# Method in brief: as §1
# [17] = compound: CC(C)C[C@@H](C=O)NC(=O)[C@H](CC(C)C)NC(=O)[C@H](CC(C)C)NC(=O)OCc1ccccc1
# Method in brief: as §1
# [18] = compound: CC(C)N(C[C@H]1O[C@@H](n2cnc3c(N)ncnc32)[C@H](O)[C@@H]1O)[C@H]1C[C@@H](CCc2nc3cc(C(C)(C)C)ccc3[nH]2)C1 [pinometostat]
# Method in brief: as §1
# [19] = compound: CC1=C(C(CC(=O)N1)C2=CC=C(C=C2)C(F)(F)F)C(=O)NC3=C(C=C4C(=C3)C=NN4)F
# Method in brief: as §1
# [20] = compound: CC1=C(C2=C(C=C1)C(=O)C3=CC=CC=C3N2CCCN)C
# Method in brief: as §1
# UniProt Q13535, sequence (Q13535 whole entry, looked up): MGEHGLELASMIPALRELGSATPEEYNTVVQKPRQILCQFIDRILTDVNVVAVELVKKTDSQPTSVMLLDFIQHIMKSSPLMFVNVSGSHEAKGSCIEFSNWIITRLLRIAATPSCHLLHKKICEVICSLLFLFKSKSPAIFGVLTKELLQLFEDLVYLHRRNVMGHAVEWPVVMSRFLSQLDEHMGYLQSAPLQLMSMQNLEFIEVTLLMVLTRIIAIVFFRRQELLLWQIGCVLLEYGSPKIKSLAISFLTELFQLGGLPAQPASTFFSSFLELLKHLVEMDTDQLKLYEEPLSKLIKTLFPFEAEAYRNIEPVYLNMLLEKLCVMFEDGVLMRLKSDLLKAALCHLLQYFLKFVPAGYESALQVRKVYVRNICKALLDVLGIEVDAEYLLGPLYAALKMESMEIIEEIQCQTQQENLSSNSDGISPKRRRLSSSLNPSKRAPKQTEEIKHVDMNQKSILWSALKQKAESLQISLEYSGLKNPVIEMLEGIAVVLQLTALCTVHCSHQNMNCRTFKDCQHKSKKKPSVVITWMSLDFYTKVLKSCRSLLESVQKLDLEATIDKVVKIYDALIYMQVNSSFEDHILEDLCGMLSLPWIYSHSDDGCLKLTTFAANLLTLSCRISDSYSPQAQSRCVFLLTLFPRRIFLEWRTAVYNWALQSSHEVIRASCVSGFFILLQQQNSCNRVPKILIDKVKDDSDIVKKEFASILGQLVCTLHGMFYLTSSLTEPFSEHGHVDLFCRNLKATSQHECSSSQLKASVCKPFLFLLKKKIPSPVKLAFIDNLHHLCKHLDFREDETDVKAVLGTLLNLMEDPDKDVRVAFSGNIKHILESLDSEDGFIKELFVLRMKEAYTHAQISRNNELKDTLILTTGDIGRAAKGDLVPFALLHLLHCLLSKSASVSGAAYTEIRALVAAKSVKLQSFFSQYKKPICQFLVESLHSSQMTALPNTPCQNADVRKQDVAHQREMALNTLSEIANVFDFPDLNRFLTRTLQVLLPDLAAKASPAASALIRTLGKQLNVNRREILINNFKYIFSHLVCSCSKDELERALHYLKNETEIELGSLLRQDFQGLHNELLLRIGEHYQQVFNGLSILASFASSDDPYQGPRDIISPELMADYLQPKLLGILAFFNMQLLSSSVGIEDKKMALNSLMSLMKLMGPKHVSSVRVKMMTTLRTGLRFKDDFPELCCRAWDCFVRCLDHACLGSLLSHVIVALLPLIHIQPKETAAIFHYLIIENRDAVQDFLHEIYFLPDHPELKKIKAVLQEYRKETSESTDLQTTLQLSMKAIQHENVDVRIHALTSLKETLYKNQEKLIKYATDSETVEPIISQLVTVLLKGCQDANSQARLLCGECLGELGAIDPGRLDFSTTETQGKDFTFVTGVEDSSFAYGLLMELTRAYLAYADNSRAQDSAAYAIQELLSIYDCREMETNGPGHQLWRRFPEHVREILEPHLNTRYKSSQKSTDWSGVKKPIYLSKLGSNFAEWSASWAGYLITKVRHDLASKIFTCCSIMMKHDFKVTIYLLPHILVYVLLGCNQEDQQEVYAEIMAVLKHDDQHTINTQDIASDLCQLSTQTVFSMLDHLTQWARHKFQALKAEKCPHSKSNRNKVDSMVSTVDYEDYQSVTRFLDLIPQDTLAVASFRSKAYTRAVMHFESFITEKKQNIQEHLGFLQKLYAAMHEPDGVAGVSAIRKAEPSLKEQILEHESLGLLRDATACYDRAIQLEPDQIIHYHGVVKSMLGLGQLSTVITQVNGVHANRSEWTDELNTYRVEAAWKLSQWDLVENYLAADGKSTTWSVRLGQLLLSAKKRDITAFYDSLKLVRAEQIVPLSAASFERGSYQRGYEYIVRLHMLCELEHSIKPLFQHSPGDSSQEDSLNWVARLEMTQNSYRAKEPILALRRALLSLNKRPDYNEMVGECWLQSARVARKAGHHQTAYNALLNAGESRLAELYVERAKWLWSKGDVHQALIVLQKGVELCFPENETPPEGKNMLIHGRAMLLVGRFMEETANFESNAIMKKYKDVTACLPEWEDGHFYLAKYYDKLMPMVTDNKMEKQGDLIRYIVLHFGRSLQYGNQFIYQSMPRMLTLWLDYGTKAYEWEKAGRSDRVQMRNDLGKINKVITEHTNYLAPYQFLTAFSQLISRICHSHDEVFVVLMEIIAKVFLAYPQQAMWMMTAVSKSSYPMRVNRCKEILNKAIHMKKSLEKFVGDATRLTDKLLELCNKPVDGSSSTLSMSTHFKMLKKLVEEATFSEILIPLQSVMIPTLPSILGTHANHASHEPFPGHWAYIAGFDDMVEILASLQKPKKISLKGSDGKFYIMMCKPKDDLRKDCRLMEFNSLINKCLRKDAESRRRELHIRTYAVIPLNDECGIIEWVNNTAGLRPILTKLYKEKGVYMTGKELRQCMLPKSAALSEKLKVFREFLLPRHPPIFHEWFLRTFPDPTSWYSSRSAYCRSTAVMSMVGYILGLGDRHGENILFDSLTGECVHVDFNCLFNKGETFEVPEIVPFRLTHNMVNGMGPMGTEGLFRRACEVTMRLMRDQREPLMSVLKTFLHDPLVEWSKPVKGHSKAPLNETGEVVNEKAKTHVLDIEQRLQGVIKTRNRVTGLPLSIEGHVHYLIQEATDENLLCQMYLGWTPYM
# UniProt Q86WA6, sequence (Q86WA6 whole entry, looked up): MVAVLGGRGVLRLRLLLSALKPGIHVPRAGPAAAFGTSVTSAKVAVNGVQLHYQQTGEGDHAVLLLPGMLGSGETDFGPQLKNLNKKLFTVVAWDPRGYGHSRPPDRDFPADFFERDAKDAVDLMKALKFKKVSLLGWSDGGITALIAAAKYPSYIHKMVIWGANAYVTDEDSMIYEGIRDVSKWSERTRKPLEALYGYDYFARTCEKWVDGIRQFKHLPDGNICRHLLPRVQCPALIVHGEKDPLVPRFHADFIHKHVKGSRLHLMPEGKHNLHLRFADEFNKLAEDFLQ
# UniProt Q8NBU5, sequence (Q8NBU5 whole entry, looked up): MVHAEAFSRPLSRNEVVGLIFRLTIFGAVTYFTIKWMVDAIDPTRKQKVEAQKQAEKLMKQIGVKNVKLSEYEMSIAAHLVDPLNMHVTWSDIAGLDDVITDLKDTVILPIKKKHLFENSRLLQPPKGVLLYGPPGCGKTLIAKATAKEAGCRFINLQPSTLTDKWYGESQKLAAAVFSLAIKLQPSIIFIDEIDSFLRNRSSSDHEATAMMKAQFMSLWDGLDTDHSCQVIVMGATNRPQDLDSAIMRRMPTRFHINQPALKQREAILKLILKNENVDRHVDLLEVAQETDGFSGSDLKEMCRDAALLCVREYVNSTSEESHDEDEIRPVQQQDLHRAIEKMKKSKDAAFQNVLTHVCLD
# UniProt P42025, sequence (P42025 whole entry, looked up): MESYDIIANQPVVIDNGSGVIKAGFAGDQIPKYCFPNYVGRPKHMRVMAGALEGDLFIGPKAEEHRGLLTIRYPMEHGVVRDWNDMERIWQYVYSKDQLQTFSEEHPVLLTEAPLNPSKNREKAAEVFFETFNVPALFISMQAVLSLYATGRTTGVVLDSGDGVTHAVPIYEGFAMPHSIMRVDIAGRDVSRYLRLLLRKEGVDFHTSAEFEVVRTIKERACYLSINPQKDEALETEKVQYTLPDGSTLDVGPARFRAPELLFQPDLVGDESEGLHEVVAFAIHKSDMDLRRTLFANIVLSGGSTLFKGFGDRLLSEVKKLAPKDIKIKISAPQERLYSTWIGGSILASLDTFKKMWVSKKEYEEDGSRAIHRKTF
# UniProt Q9UQB8, sequence (Q9UQB8 whole entry, looked up): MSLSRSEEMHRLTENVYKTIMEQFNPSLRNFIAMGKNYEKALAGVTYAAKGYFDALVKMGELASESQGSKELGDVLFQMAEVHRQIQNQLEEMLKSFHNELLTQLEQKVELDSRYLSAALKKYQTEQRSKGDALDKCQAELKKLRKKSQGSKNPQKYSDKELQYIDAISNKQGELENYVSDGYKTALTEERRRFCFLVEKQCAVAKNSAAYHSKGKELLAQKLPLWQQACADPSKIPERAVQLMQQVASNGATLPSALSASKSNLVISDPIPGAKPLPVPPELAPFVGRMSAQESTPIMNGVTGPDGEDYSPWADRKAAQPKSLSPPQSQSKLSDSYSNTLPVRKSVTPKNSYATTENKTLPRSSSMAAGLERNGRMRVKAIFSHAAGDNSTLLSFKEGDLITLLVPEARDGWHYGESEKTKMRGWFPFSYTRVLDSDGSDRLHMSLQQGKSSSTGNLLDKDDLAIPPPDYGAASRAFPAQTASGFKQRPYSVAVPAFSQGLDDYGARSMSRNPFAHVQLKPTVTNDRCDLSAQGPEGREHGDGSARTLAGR
# UniProt Q8N6T3, sequence (Q8N6T3 whole entry, looked up): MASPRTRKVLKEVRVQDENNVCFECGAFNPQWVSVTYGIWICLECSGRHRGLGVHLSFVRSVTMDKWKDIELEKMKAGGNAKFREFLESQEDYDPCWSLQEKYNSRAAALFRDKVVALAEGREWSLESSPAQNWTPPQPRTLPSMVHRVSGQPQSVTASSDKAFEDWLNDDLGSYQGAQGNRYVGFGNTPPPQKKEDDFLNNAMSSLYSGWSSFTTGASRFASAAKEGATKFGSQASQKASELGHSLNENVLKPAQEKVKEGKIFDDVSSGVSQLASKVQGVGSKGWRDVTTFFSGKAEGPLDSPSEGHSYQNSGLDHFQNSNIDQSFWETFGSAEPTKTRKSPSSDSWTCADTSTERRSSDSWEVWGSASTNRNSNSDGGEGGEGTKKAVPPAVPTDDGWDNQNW
# UniProt Q13795, sequence (Q13795 whole entry, looked up): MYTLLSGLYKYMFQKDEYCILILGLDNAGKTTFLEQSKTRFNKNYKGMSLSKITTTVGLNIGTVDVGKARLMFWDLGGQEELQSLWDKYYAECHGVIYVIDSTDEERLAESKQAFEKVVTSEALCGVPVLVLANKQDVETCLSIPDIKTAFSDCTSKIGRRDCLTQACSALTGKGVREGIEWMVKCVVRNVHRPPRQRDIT
# UniProt Q10589, sequence (Q10589 whole entry, looked up): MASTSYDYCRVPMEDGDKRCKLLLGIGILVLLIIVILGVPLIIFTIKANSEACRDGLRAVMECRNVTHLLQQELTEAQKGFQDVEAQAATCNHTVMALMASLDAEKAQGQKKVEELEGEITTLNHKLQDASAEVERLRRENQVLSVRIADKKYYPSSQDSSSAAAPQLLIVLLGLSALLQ
Target,log2 fold change [1],log2 fold change [2],log2 fold change [3],log2 fold change [4],log2 fold change [5],log2 fold change [6],log2 fold change [7],log2 fold change [8],log2 fold change [9],log2 fold change [10],log2 fold change [11],log2 fold change [12],log2 fold change [13],log2 fold change [14],log2 fold change [15],log2 fold change [16],log2 fold change [17],log2 fold change [18],log2 fold change [19],log2 fold change [20]
ARFGAP1 (UniProt Q8N6T3),-0.017,0.131,0.086,-0.072,-0.017,-0.018,-0.069,0.035,-0.037,0.001,-0.008,0.005,-0.013,0.07,-0.012,-0.11,-0.017,-0.027,0.02,0.002
AFG1L (UniProt Q8WV93),0.053,0,0.076,-0.083,0.065,0.041,-0.204,-0.042,0.058,-0.004,0.014,-0.016,-0.135,-0.134,-0.091,-0.385 (active),0.146,0.023,0.057,-0.056
BPHL (UniProt Q86WA6),-0.016,0.053,0.057,-0.016,0.142,0.058,-0.028,0.02,-0.38 (active),0.182,0.009,-0.062,-0.034,-0.045,-0.023,0.123,0.071,0.061,0.016,-0.244
BAIAP2 (UniProt Q9UQB8),0.033,0.089,0.012,-0.008,0.018,0.017,0.014,-0.063,-0.101,-0.016,-0.016,-0.032,-0.265 (active),-0.034,-0.033,-0.056,0.062,0,0.001,0.041
ABHD16A (UniProt O95870),-0.036,0.02,-0.048,0.161,0.208,-0.094,0.036,0.009,-0.005,0.023,-0.039,0.043,-0.026,0.047,0.361 (active),0.656 (active),0.064,-0.009,-0.064,0.012
ASH2L (UniProt Q9UBL3),-0.021,0.025,0.019,-0.062,-0.012,0.022,0.001,-0.029,-0.004,0.052,-0.022,-0.048,-0.046,0.004,-0.018,0.016,-0.004,-0.013,-0.013,-0.044
ATR (UniProt Q13535),0.014,-0.011,-0.039,0.018,0.02,0.02,-0.017,0.086,-0.029,0.046,0.093,0.031,0.021,-0.03,-0.077,0.046,0.037,0.101,0.002,0.109
BST2 (UniProt Q10589),-0.018,0.026,-0.046,0,0.009,0.024,-0.062,-0.013,0.066,-0.063,-0.004,0,-0.109,0.033,0.025,-0.108,0.12,-0.006,0.026,0.017
ARFRP1 (UniProt Q13795),-0.018,-0.017,0.096,0.008,0.12,0.048,0.057,0.015,-0.013,0.032,-0.083,0.031,0.02,0.004,-0.041,-0.028,-0.073,0.017,-0.044,0.075
ACTR1B (UniProt P42025),-0.13,-0.048,-0.145,0.041,0.02,0.002,-0.037,-0.017,-0.02,0.011,0.066,0.003,-0.041,0.07,-0.065,0.042,-0.071,0.003,-0.099,-0.013
ATAD1 (UniProt Q8NBU5),0.037,0.036,0.295 (active),0.021,0.054,-0.022,0.059,0.123,0,-0.006,-0.007,0.011,-0.081,0.238 (active),-0.083,-0.077,0.038,0.041,-0.083,0.054
ACSF3 (UniProt Q4G176),0.07,-0.066,0.057,-0.155,-0.104,0.04,0.028,0.022,-0.001,-0.038,0.05,-0.088,-0.129,-0.004,-0.063,-0.138,0.077,0.011,-0.061,0.023
BOP1 (UniProt Q14137),-0.003,0.038,-0.144,0,-0.053,0.041,-0.153,-0.014,0.043,0.036,-0.039,0.01,-0.083,0.041,0.119,-0.068,0.031,0.021,0.01,-0.078
BCL9L (UniProt Q86UU0),0.01,-0.256,-0.008,0.049,0.036,-0.048,-0.128,0.07,-0.052,0.091,-0.045,0,0.04,-0.024,-0.009,0.015,0.092,0.013,0.006,0.101
BTAF1 (UniProt O14981),0.04,0.078,0.072,0.005,0.048,-0.006,-0.038,-0.032,0.011,0.05,0.021,0.029,0.022,-0.043,-0.168,-0.131,0.01,-0.011,0.003,-0.087
ALG3 (UniProt Q92685),0.024,0.127,0.07,-0.081,0.03,-0.002,0.022,-0.011,-0.133,0.103,-0.081,-0.022,-0.08,-0.08,-0.034,-0.267,-0.038,-0.075,-0.037,-0.045
